For 45 sequences, binding signal results are on record in paper PMC12820563, “FoxP3 forms a head-to-head dimer in vivo and stabilizes its multimerization on adjacent microsatellites”.

Whole data set: some 16,000 sequences, median “rpm ratio (pull-down/input)” near 0.5, cut for the highest 2% near 5.5. Shown is part of a subset that was picked to be rich in the highest values.

The test deals with T1, MBP-FoxP3dN (Mus musculus, UniProt Q99JB6 188-423).
T1 sequence: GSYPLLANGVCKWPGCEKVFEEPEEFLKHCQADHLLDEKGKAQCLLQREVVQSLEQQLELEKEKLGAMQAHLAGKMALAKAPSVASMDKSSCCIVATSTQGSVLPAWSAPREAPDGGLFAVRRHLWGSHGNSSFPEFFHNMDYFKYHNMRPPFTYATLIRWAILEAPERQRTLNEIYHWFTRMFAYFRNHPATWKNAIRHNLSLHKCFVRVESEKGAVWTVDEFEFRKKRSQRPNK
In words: PD-seq (MBP pull-down with sequencing); 20 mM Tris-HCl pH 7.5, 100 mM NaCl, 1.5 mM MgCl2, 0.4 uM protein, 0.1 uM dsDNA library, 30 min, room temperature, amylose pull-down; high values mean tight binding. To be noted: protein: recombinant; tags: His6-MBP; chain copies: 2; dsDNA, one strand shown. The essentials: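 E. coli-expressed mouse FoxP3 or FoxP1 fragment, N-terminus removed and tagged with His6-MBP, was used at 0.4 µM against 0.1 µM of a Klenow-filled degenerate double-stranded DNA library. After 30 min at room temperature in Tris pH 7.5 buffer with NaCl and MgCl2, complexes were pulled down on amylose resin and washed three times. Binding is pull-down over input reads-per-million enrichment from pooled replicates of the proteinase K-released, PCR-barcoded, Illumina-sequenced DNA.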
Consider “GATGATTGTTCTCCCAGCTGATGAATTGTAGCGGTCGAGTAAACAAATTTTCCTAATCTTTCTGTTCAAGCGCCATCTAC”, for which the binding signal was 0.618 RPM ratio (pull-down/input).

Consider “GATGATTGTTCTCCCAGCTGATGAATTCACTGTATCGAGTAAACAAATTTTCCTAATCTTTCTGTTCAAGCGCCATCTAC”, for which the binding signal was 0.627 RPM ratio (pull-down/input).

With “GATGATTGTTCTCCCAGCTGATGAATTATACCCATCGAGTAAACAAATTTTCCTAATCTTTCTGTTCAAGCGCCATCTAC”, the binding signal is 0.433 RPM ratio (pull-down/input).

Regarding “GATGATTGTTCTCCCAGCTGATGAATTGGTAGCCTCGAGTAAACAAATTTTCCTAATCTTTCTGTTCAAGCGCCATCTAC”, the binding signal was 0.924 RPM ratio (pull-down/input).

As for “GATGATTGTTCTCCCAGCTGATGAATTAACAGCCTCGAGTAAACAAATTTTCCTAATCTTTCTGTTCAAGCGCCATCTAC”, the binding signal was 0.491 RPM ratio (pull-down/input).

With “GATGATTGTTCTCCCAGCTGATGAATTGTATGTGTCGAGTAAACAAATTTTCCTAATCTTTCTGTTCAAGCGCCATCTAC”, the binding signal is 3.75 RPM ratio (pull-down/input).

On to “GATGATTGTTCTCCCAGCTGATGAATTTTTGTGCTCGAGTAAACAAATTTTCCTAATCTTTCTGTTCAAGCGCCATCTAC”, for which the binding signal is 0.442 RPM ratio (pull-down/input).

As for “GATGATTGTTCTCCCAGCTGATGAATTTGCCGCATCGAGTAAACAAATTTTCCTAATCTTTCTGTTCAAGCGCCATCTAC”, the binding signal was 1.35 RPM ratio (pull-down/input).

Take “GATGATTGTTCTCCCAGCTGATGAATTTGTTTTCTCGAGTAAACAAATTTTCCTAATCTTTCTGTTCAAGCGCCATCTAC”: the binding signal was 7.21 RPM ratio (pull-down/input).

“GATGATTGTTCTCCCAGCTGATGAATTTAGGGTATCGAGTAAACAAATTTTCCTAATCTTTCTGTTCAAGCGCCATCTAC”: the binding signal was 1.02 RPM ratio (pull-down/input).

Consider “GATGATTGTTCTCCCAGCTGATGAATTCAATTGTTCGAGTAAACAAATTTTCCTAATCTTTCTGTTCAAGCGCCATCTAC”, for which the binding signal is 3.36 RPM ratio (pull-down/input).

For the sequence “GATGATTGTTCTCCCAGCTGATGAATTTGCATGATCGAGTAAACAAATTTTCCTAATCTTTCTGTTCAAGCGCCATCTAC”, the binding signal is 1.63 RPM ratio (pull-down/input).

Take “GATGATTGTTCTCCCAGCTGATGAATTGTATATTTCGAGTAAACAAATTTTCCTAATCTTTCTGTTCAAGCGCCATCTAC”: the binding signal is 3.17 RPM ratio (pull-down/input).

Regarding “GATGATTGTTCTCCCAGCTGATGAATTGCCGCATTCGAGTAAACAAATTTTCCTAATCTTTCTGTTCAAGCGCCATCTAC”, the binding signal was 7.28 RPM ratio (pull-down/input).

Consider “GATGATTGTTCTCCCAGCTGATGAATTGTGCAACTCGAGTAAACAAATTTTCCTAATCTTTCTGTTCAAGCGCCATCTAC”, for which the binding signal was 6.92 RPM ratio (pull-down/input).

On to “GATGATTGTTCTCCCAGCTGATGAATTTCCGCCGTCGAGTAAACAAATTTTCCTAATCTTTCTGTTCAAGCGCCATCTAC”, for which the binding signal is 0.555 RPM ratio (pull-down/input).

For the sequence “GATGATTGTTCTCCCAGCTGATGAATTTGTAATCTCGAGTAAACAAATTTTCCTAATCTTTCTGTTCAAGCGCCATCTAC”, the binding signal was 3.82 RPM ratio (pull-down/input).

With “GATGATTGTTCTCCCAGCTGATGAATTTTTTATTTCGAGTAAACAAATTTTCCTAATCTTTCTGTTCAAGCGCCATCTAC”, the binding signal was 0.301 RPM ratio (pull-down/input).

As to “GATGATTGTTCTCCCAGCTGATGAATTATTTTGGTCGAGTAAACAAATTTTCCTAATCTTTCTGTTCAAGCGCCATCTAC”, the binding signal is 0.995 RPM ratio (pull-down/input).

As for “GATGATTGTTCTCCCAGCTGATGAATTTTGTTTCTCGAGTAAACAAATTTTCCTAATCTTTCTGTTCAAGCGCCATCTAC”, the binding signal is 5.54 RPM ratio (pull-down/input).

For “GATGATTGTTCTCCCAGCTGATGAATTCTATTTATCGAGTAAACAAATTTTCCTAATCTTTCTGTTCAAGCGCCATCTAC”, the binding signal was 6.6 RPM ratio (pull-down/input).

For “GATGATTGTTCTCCCAGCTGATGAATTCACAGCATCGAGTAAACAAATTTTCCTAATCTTTCTGTTCAAGCGCCATCTAC”, the binding signal is 0.801 RPM ratio (pull-down/input).

As for “GATGATTGTTCTCCCAGCTGATGAATTGCCCGAGTCGAGTAAACAAATTTTCCTAATCTTTCTGTTCAAGCGCCATCTAC”, the binding signal was 0.303 RPM ratio (pull-down/input).

In the case of “GATGATTGTTCTCCCAGCTGATGAATTCGCCAACTCGAGTAAACAAATTTTCCTAATCTTTCTGTTCAAGCGCCATCTAC”, the binding signal was 0.292 RPM ratio (pull-down/input).

Take “GATGATTGTTCTCCCAGCTGATGAATTGCGGCATTCGAGTAAACAAATTTTCCTAATCTTTCTGTTCAAGCGCCATCTAC”: the binding signal is 7.34 RPM ratio (pull-down/input).

For “GATGATTGTTCTCCCAGCTGATGAATTATTTTAGTCGAGTAAACAAATTTTCCTAATCTTTCTGTTCAAGCGCCATCTAC”, the binding signal is 0.414 RPM ratio (pull-down/input).

On to “GATGATTGTTCTCCCAGCTGATGAATTCTTTTACTCGAGTAAACAAATTTTCCTAATCTTTCTGTTCAAGCGCCATCTAC”, for which the binding signal was 0.312 RPM ratio (pull-down/input).

Turning to “GATGATTGTTCTCCCAGCTGATGAATTACTTTCTTCGAGTAAACAAATTTTCCTAATCTTTCTGTTCAAGCGCCATCTAC”, the binding signal is 0.388 RPM ratio (pull-down/input).

As for “GATGATTGTTCTCCCAGCTGATGAATTCCCGCCTTCGAGTAAACAAATTTTCCTAATCTTTCTGTTCAAGCGCCATCTAC”, the binding signal is 2.93 RPM ratio (pull-down/input).

Take “GATGATTGTTCTCCCAGCTGATGAATTCTTTTGTTCGAGTAAACAAATTTTCCTAATCTTTCTGTTCAAGCGCCATCTAC”: the binding signal is 0.487 RPM ratio (pull-down/input).

For “GATGATTGTTCTCCCAGCTGATGAATTTGCTTTGTCGAGTAAACAAATTTTCCTAATCTTTCTGTTCAAGCGCCATCTAC”, the binding signal is 6.34 RPM ratio (pull-down/input).

As to “GATGATTGTTCTCCCAGCTGATGAATTTGTATCCTCGAGTAAACAAATTTTCCTAATCTTTCTGTTCAAGCGCCATCTAC”, the binding signal was 5.4 RPM ratio (pull-down/input).

Regarding “GATGATTGTTCTCCCAGCTGATGAATTTCTTTGCTCGAGTAAACAAATTTTCCTAATCTTTCTGTTCAAGCGCCATCTAC”, the binding signal was 1.5 RPM ratio (pull-down/input).

In the case of “GATGATTGTTCTCCCAGCTGATGAATTATTGTGTTCGAGTAAACAAATTTTCCTAATCTTTCTGTTCAAGCGCCATCTAC”, the binding signal is 2.16 RPM ratio (pull-down/input).

For “GATGATTGTTCTCCCAGCTGATGAATTACCACGCTCGAGTAAACAAATTTTCCTAATCTTTCTGTTCAAGCGCCATCTAC”, the binding signal was 0.466 RPM ratio (pull-down/input).

Regarding “GATGATTGTTCTCCCAGCTGATGAATTCTGTCGCTCGAGTAAACAAATTTTCCTAATCTTTCTGTTCAAGCGCCATCTAC”, the binding signal was 0.926 RPM ratio (pull-down/input).

“GATGATTGTTCTCCCAGCTGATGAATTCTAAAGCTCGAGTAAACAAATTTTCCTAATCTTTCTGTTCAAGCGCCATCTAC”: the binding signal is 0.248 RPM ratio (pull-down/input).

For “GATGATTGTTCTCCCAGCTGATGAATTTGTGTGCTCGAGTAAACAAATTTTCCTAATCTTTCTGTTCAAGCGCCATCTAC”, the binding signal was 5.67 RPM ratio (pull-down/input).

Turning to “GATGATTGTTCTCCCAGCTGATGAATTTTGCCCTTCGAGTAAACAAATTTTCCTAATCTTTCTGTTCAAGCGCCATCTAC”, the binding signal is 1.57 RPM ratio (pull-down/input).

Take “GATGATTGTTCTCCCAGCTGATGAATTGTCTATTTCGAGTAAACAAATTTTCCTAATCTTTCTGTTCAAGCGCCATCTAC”: the binding signal is 1.18 RPM ratio (pull-down/input).

In the case of “GATGATTGTTCTCCCAGCTGATGAATTTGCCAACTCGAGTAAACAAATTTTCCTAATCTTTCTGTTCAAGCGCCATCTAC”, the binding signal was 0.47 RPM ratio (pull-down/input).

As for “GATGATTGTTCTCCCAGCTGATGAATTGTAGCCATCGAGTAAACAAATTTTCCTAATCTTTCTGTTCAAGCGCCATCTAC”, the binding signal was 1.99 RPM ratio (pull-down/input).

Consider “GATGATTGTTCTCCCAGCTGATGAATTGCTTGTCTCGAGTAAACAAATTTTCCTAATCTTTCTGTTCAAGCGCCATCTAC”, for which the binding signal is 1.71 RPM ratio (pull-down/input).

For the sequence “GATGATTGTTCTCCCAGCTGATGAATTATGCCATTCGAGTAAACAAATTTTCCTAATCTTTCTGTTCAAGCGCCATCTAC”, the binding signal was 5.9 RPM ratio (pull-down/input).

As for “GATGATTGTTCTCCCAGCTGATGAATTTTCCTTATCGAGTAAACAAATTTTCCTAATCTTTCTGTTCAAGCGCCATCTAC”, the binding signal was 0.31 RPM ratio (pull-down/input).
